HT1080 IDH1KD tx: qHTS for induction of synthetic lethality in tumor cells producing 2HG: qHTS for the HT-1080-IDH1KD cell line; HT-1080 IDH1 knockdown viability, ATP luminescence, 48 h; Potency, µM (highest dose often 46.1 µM), for inactives: at the top dose activity, negative = toxicity, most hits filed as cytotoxic; 360,000 compounds, 2% hits; AID 686971, 2013;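 note: 0% = DMSO wells and -100% = cell-free medium wells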
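Assay cells: HT-1080 with IDH1 knockdown, 750 per well, RPMI/5% FBS. Exposure: 48 h at 37 °C following 2 h pre-incubation. Read: CellTiter-Glo luminescence; fitted concentration-response, curve class assigned.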
HT1080-NT tox: qHTS for induction of synthetic lethality in tumor cells producing 2HG: qHTS for the HT-1080-NT fibrosarcoma cell line | HT-1080-NT fibrosarcoma viability, CellTiter-Glo ATP luminescence, 48 h | Potency, µM (highest dose often 46.1 µM), inactives show at the top dose activity, negative = less viability, most hits filed as cytotoxic | 360,000 compounds, 1.6% hits;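 note: NT is the 2HG producing partner of a matched IDH1 knockdown line; 0% = DMSO-treated cells and -100% = media-only wells without cells; nearly all actives have a fitted effect of over 55% in size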
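Viability of the 2HG-overproducing fibrosarcoma line after 48 hours of compound exposure at 37 degrees C was determined by luminescence with CellTiter-Glo, and concentration-effect curves were then fitted and categorized.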
MCF10A rereplic: A quantitative high throughput screen for small molecules that induce DNA re-replication in MCF 10a normal breast cells. MCF 10A DNA re-replication, Hoechst nuclear intensity, 48 h. Potency, µM (doses to about 46.1 µM), without a hit: at the highest dose activity, positive = re-replication, usual class: activators. 350,000 compounds, 2.9% hits; note: % of control where 0% means no effect; nearly all actives have a fitted effect of over 50% in size
KB-V1 cytotox: qHTS assay for MDR1-selective chemotherapeutics: Primary screen using the drug-selected MDR subline cells KB-V1; Potency, µM (top dose mostly 46.1 µM), usual class: cytotoxic; KB-V1 MDR cells viability, CellTiter-Glo, 72 h; 400,000 compounds, 3.4% hits; note: % is set by controls: 0 for no effect and ±100 for the full control effect; nearly all actives have a fitted effect of over 60% in size
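Luminescent ATP read-out (CellTiter-Glo, 10 min) measures survival of drug-selected KB-V1 MDR cells after 72 h, 37 degrees C compound exposure. Medium: phenol-red-free DMEM, 10% FBS. Values from fitted concentration-response curves.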
SW480 rereplic: A quantitative high throughput screen for small molecules that induce DNA re-replication in SW480 colon adenocarcinoma cells. SW480 DNA re-replication, Hoechst DNA content imaging, 48 h. Potency, µM (highest dose often 46.1 µM), for inactives: at the top dose re-replication activation, actives largely listed as activators. 340,000 compounds, 1.8% hits. AID 624297, 2012; note: % of control where 0% means no effect; nearly all actives have a fitted effect of over 55% in size
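Per well, 250 cells were exposed to pinned compound for 48 hr. Nuclear DNA was visualised with Hoechst (40 min, 37 C) and total object intensity recorded by fluorescence scanning.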
KB-3-1 cytotox: qHTS assay for MDR1-selective chemotherapeutics: Primary screen using the parental adenocarcinoma cell KB-3-1; KB-3-1 viability, CellTiter-Glo ATP luminescence, 72 h; Potency, µM (doses to about 46.1 µM), hits mostly cytotoxic; 400,000 compounds, 1.4% hits; note: % is set by controls: 0 for no effect and ±100 for the full control effect; nearly all actives have a fitted effect of over 60% in size
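72 h, 37 °C compound treatment of KB-3-1 parental cells; CellTiter-Glo added, 10 min, luminescence read. Data corrected against DMSO-only plates and normalized before curve fitting.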
An asterisk follows results filed as active. Compounds with a hit are over-represented: about 7.9% of the library has one in this group of screens. Calls come from the whole dose curve; as a rule, active = well fitted curve in the direction sought with a large enough effect; inconclusive = small, poorly fitted or top-dose-only effect, or another doubt; inactive = no such curve, though single readings can be large; an effect the other way counts as inactive or inconclusive. Potency is the fitted concentration of half-maximal effect.

Cc1ccc(S(=O)(=O)NC(C)(C)CSc2nnc(Nc3ccccc3)s2)cc1 was read as HT1080 IDH1KD tx -19%, HT1080-NT tox -12%, MCF10A rereplic inconclusive, KB-V1 cytotox inconclusive, SW480 rereplic 6% and KB-3-1 cytotox inactive.
For COCCNC(=O)Cn1cnc([N+](=O)[O-])n1 the results were HT1080 IDH1KD tx 11%, HT1080-NT tox 0%, MCF10A rereplic -48%, KB-V1 cytotox inactive, SW480 rereplic -3% and KB-3-1 cytotox inactive.
CC(=O)Oc1ccc(/C=C2/SC(=S)N(Cc3ccccc3)C2=O)cc1 was read as HT1080 IDH1KD tx 20%, HT1080-NT tox 23%, MCF10A rereplic 3.3µM*, KB-V1 cytotox inactive, SW480 rereplic -36% and KB-3-1 cytotox inactive.
For O=C(NC1CCS(=O)(=O)C1)c1cc2c(=O)n3ccccc3nc2n1Cc1ccccc1 (centres undefined) the results were HT1080 IDH1KD tx 6%, HT1080-NT tox 5%, KB-V1 cytotox inactive and KB-3-1 cytotox inactive.
For COc1cc(Nc2nc(SCC#N)nc3ccccc23)cc(OC)c1OC the results were HT1080 IDH1KD tx -3%, HT1080-NT tox 7%, MCF10A rereplic -5%, KB-V1 cytotox 21µM*, SW480 rereplic -6% and KB-3-1 cytotox inactive.
Screening CN(Cc1nccs1)C(=O)c1cc(COc2cccc3cnccc23)on1 returned HT1080 IDH1KD tx 9.2µM*, HT1080-NT tox 23µM*, MCF10A rereplic inconclusive, KB-V1 cytotox inactive, SW480 rereplic -2% and KB-3-1 cytotox inactive.
Screening COc1ccc(C(=O)C(C)N(C(=O)c2ccc(Cl)cc2Cl)N2C(=O)C3C4C=CC(C4)C3C2=O)cc1 (centres undefined) returned HT1080 IDH1KD tx -7%, HT1080-NT tox -1%, MCF10A rereplic -5%, KB-V1 cytotox inactive, SW480 rereplic 13% and KB-3-1 cytotox inactive.
For CCCNc1nc2c(c(=O)n(C)c(=O)n2C)n1CC(O)COc1ccccc1 (centres undefined) the results were KB-V1 cytotox 9.2µM* and KB-3-1 cytotox inactive.
For Cc1cccc(OCc2nnc(SCc3cc(=O)[nH]c4ccccc34)n2-c2ccccc2)c1 the results were HT1080 IDH1KD tx -15%, HT1080-NT tox 2%, MCF10A rereplic 0%, KB-V1 cytotox 18µM*, SW480 rereplic -75% and KB-3-1 cytotox inactive.
`COc1ccc(OC)c(NC(=O)COC(=O)CCS(=O)(=O)c2ccc(Cl)cc2)c1` gave HT1080 IDH1KD tx inconclusive, HT1080-NT tox -4%, MCF10A rereplic 1%, KB-V1 cytotox inconclusive, SW480 rereplic 4% and KB-3-1 cytotox inactive.
For CCN1C(=O)c2cccc3c(S(=O)(=O)NCCCN4CCOCC4)ccc1c23 the results were HT1080 IDH1KD tx 2%, HT1080-NT tox 9%, MCF10A rereplic 24%, KB-V1 cytotox inactive, SW480 rereplic -13% and KB-3-1 cytotox inactive.
For NC(=O)c1ccsc1NC(=O)CSc1n[nH]c(N)n1 the results were HT1080 IDH1KD tx -1%, HT1080-NT tox -6%, MCF10A rereplic 1%, KB-V1 cytotox inactive, SW480 rereplic -8% and KB-3-1 cytotox inactive.
`COC(=O)c1sccc1NC(=S)N1CCN(c2cccc(C)c2C)CC1` gave HT1080 IDH1KD tx -8%, HT1080-NT tox -20%, MCF10A rereplic 4.1µM*, KB-V1 cytotox inconclusive, SW480 rereplic inconclusive and KB-3-1 cytotox inconclusive.
COc1ccc2[nH]c3c(c2c1)CCN1C(=O)N([C@@H](C)C(=O)NCCc2ccc(F)cc2)C(=O)[C@]31C was read as HT1080 IDH1KD tx -1%, HT1080-NT tox -4%, MCF10A rereplic inconclusive, KB-V1 cytotox inconclusive, SW480 rereplic inconclusive and KB-3-1 cytotox 12µM*.
`COc1cc(/C=C/C(=O)OCC(=O)N2CCN(S(=O)(=O)c3ccc(C)cc3C)CC2)ccc1O` gave HT1080 IDH1KD tx -5%, HT1080-NT tox -1%, MCF10A rereplic 0%, KB-V1 cytotox inactive and KB-3-1 cytotox inactive.
O=C(COS(=O)c1ccccc1)Nc1cc(Cl)ccc1N1CCOCC1 (centres undefined) was read as HT1080 IDH1KD tx 1%, HT1080-NT tox -1%, MCF10A rereplic -26%, KB-V1 cytotox inactive, SW480 rereplic -5% and KB-3-1 cytotox inactive.
`COCCNc1nc2nonc2nc1N(C)Cc1cccc2cnccc12` gave HT1080 IDH1KD tx -7%, HT1080-NT tox -21%, MCF10A rereplic -2%, KB-V1 cytotox inactive, SW480 rereplic 4.6µM* and KB-3-1 cytotox inactive.
Screening O=C(c1ccc(-c2nc3ccccc3s2)s1)N1CCOCC1 returned HT1080 IDH1KD tx inconclusive, HT1080-NT tox 8.2µM*, MCF10A rereplic inconclusive, KB-V1 cytotox inconclusive, SW480 rereplic 2% and KB-3-1 cytotox inconclusive.
For CC(c1ccccc1)N1C(=O)c2cccnc2C1=O (centres undefined) the results were HT1080 IDH1KD tx 8%, HT1080-NT tox 15%, MCF10A rereplic inconclusive, KB-V1 cytotox inactive, SW480 rereplic -4% and KB-3-1 cytotox inactive.
`COc1cccc(NC(=O)Nc2nnc(Cc3ccccc3F)s2)c1` gave HT1080 IDH1KD tx inconclusive, HT1080-NT tox -29%, MCF10A rereplic 15µM*, KB-V1 cytotox inconclusive, SW480 rereplic 5% and KB-3-1 cytotox inactive.
For COc1cc(SC)ccc1C(=O)Nc1ccccc1 the results were HT1080 IDH1KD tx inconclusive, HT1080-NT tox -10%, MCF10A rereplic 1%, KB-V1 cytotox inconclusive, SW480 rereplic inconclusive and KB-3-1 cytotox inactive.
Screening N#Cc1c(-c2ccc(F)cc2)cc(-c2ccccc2)nc1SCC(=O)NCC(=O)O returned HT1080 IDH1KD tx 10%, HT1080-NT tox -2%, MCF10A rereplic -4%, KB-V1 cytotox inactive, SW480 rereplic 16µM* and KB-3-1 cytotox inactive.
O=[N+]([O-])c1cccc(/C=N/n2cnnc2)c1 was read as HT1080 IDH1KD tx 27%, HT1080-NT tox 9%, MCF10A rereplic 0%, KB-V1 cytotox inactive, SW480 rereplic 4% and KB-3-1 cytotox inactive.
`CC1CC/C(=C\c2ccc3c(c2)OCO3)C(=O)/C1=C/c1ccc2c(c1)OCO2` (centres undefined) gave HT1080 IDH1KD tx inconclusive, HT1080-NT tox inconclusive, MCF10A rereplic 7.3µM*, KB-V1 cytotox inactive, SW480 rereplic inconclusive and KB-3-1 cytotox 26µM*.

High-throughput results: PubChem BioAssay, National Center for Advancing Translational Sciences (NCATS)
